S2 tox: viability counter-screen for ATXN expression inhibitors; actives 0.49% (n = 400,000); Potency, µM (top dose mostly 56.7 µM), actives largely listed as cytotoxic; S2 cells (HEK-293 line with an ATXN2-luciferase reporter) viability, CellTiter-Fluor protease fluorescence, 24 h; further: potency means the concentration at half of the fitted maximal effect; nearly all actives have a fitted effect of over 40% in size
ATXN2 expr inh: ATXN2 expression inhibition. Potency, µM (doses to about 57 µM), inactives show at the top dose activity change, negative = inhibition, most hits filed as inhibitors. AID 1745845. actives 0.72% (n = 360,000). HEK-293 ATXN2-luciferase reporter, luminescence, 24 h; further: potency means the concentration at half of the fitted maximal effect; on the % scale 0 is the no-effect control and ±100 the full control effect; nearly all actives have a fitted effect of over 55% in size
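ATXN2-luciferase reporter cells (luciferase flanked by upstream and downstream ATXN2 gene portions) were treated 24 h at 37 °C with compounds at up to 57 uM. SteadyGlo luminescence gave expression; GF-AFC fluorescence gave viability.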
IL1B secr inh: inhibitors of inflammasome signaling (IL-1 beta secretion) | THP-1 LPS/ATP IL-1B secretion, AlphaLISA, 16 h; stronger effect = lower value | activity change, % at 57.5 µM | actives 4.7% (n = 360,000); in the data active means activity change below about -50%; inconclusive means mostly about -30% to -49%; further: on the % scale 0 is the no-effect control and ±100 the full control effect
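Secreted IL-1B measured by AlphaLISA bead assay after 16 h compound exposure of THP-1 cells; compounds (final up to 57.5 uM) added 1 h before LPS (250 ng/mL) and ATP (1.25 mM) stimulation; lower signal means less secretion.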
USP2a inh: inhibitors of human ubiquitin-specific protease USP2a | O75604 | USP2 core, Ub-CHOP2 coupled fluorogenic reporter, 485/531 | Potency, µM (doses to about 38.3 µM), for inactives: at the top dose activity change, negative = inhibition, hits mostly inhibitors | actives 0.01% (n = 330,000);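 further: potency means the concentration at half of the fitted maximal effect; plate controls were DMSO wells for no effect and full inhibition by NEM control for full effect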
Target sequence (O75604 whole entry, looked up): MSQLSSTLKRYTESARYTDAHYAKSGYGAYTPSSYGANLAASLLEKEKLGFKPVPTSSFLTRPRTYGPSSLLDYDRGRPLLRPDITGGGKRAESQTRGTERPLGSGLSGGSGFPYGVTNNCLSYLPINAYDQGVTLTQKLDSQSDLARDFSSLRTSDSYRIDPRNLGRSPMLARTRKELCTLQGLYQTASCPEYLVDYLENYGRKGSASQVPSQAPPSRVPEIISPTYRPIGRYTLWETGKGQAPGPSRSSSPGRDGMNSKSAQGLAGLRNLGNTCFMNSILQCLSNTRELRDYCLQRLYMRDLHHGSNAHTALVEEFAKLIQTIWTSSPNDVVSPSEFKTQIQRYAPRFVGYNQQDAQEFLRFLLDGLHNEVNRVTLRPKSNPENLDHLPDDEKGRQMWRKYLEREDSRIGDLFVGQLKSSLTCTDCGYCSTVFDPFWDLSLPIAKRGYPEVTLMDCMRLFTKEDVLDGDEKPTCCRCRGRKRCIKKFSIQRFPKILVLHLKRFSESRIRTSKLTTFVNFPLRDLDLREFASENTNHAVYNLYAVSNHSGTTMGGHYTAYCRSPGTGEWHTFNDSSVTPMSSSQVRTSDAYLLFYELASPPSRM
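Cell-free coupled assay: 10nM USP2 core preincubated 30min RT with compound in Tris-HCl pH 8.0/CaCl2/CHAPS buffer, then 25nM Ub-CHOP2 and 25nM reporter substrate; fluorescence (Ex 485/Em 531) read after 60min RT, normalized to NEM inhibition, concentration-response curves fitted.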
USP1 inh: blocks the human USP1/UAF1 deubiquitinase complex | O94782 | recombinant USP1/UAF1, Ub-Rhodamine cleavage fluorescence | Potency, µM (series often up to 57.1 µM), inactives show top-dose activity change, negative = inhibition, actives largely listed as inhibitors | actives 0.23% (n = 390,000); further: potency means the concentration at half of the fitted maximal effect; on the % scale 0 is the no-effect control and ±100 the full control effect; nearly all actives have a fitted effect of over 60% in size
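In this screen, compounds sit with the deubiquitinase complex (1nM) for 15 min at room temperature before Ub-Rho is added at 150nM final. Fluorescence rise is then followed for 6 reads every 60 seconds.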
Starred values were filed as active, the others as inactive; [ ] = remark or other dose. An excerpt weighted towards active compounds, which were near 4.8% of everything screened. Unless noted, the call rests on the fitted dose curve; in most records, active means well fitted curve in the direction sought with a large enough effect; inconclusive means small, poorly fitted or top-dose-only effect, or another doubt; inactive means no such curve, though single readings can be large; an effect the other way counts as inactive or inconclusive.

For CCOC(=O)c1nnn(CC(=O)Nc2cccc(OC)c2)c1C(=O)OCC the results were S2 tox inactive, ATXN2 expr inh 1.4%, IL1B secr inh inconclusive, USP2a inh -4.2% and USP1 inh -14.4%.
`Cc1ccc(S(=O)(=O)N2C[C@H]3C(=O)C[C@@H](c4cccs4)N(S(=O)(=O)c4ccc(C)cc4)[C@H]3C[C@H]2c2ccccc2)cc1` gave S2 tox inactive, ATXN2 expr inh 10.2% and IL1B secr inh -57.7*.
Screening Cc1sc2nc3c(C(=O)N4CCCC4)cc(C(=O)c4ccccc4O)cn3c(=O)c2c1C returned S2 tox inconclusive, ATXN2 expr inh -31.2%, IL1B secr inh inconclusive, USP2a inh -0.1% and USP1 inh -24.9%.
For COc1cc(NC(=O)c2cccc(C)c2)c(OC)cc1NC(=O)CN1CCCCC1 the results were S2 tox inactive, ATXN2 expr inh -12.0%[11.3 µM], IL1B secr inh -62.2*, USP2a inh 2.8% and USP1 inh inconclusive.
COc1ccc(Br)cc1CN(C)CC(O)COc1ccc(Br)cc1 (stereo not given) was read as S2 tox inactive, ATXN2 expr inh inconclusive, IL1B secr inh -85.0*, USP2a inh -1.0% and USP1 inh -21.2%.
Screening O=C(/C=C/c1ccccc1)NC1CC2CCC1C2 (stereo not given) returned S2 tox inactive, ATXN2 expr inh 47.8%, IL1B secr inh 0.6, USP2a inh -0.8% and USP1 inh -6.5%.
Screening CN(C)CCCN=Cc1c(O)n(Cc2ccc3c(c2)OCO3)c(=O)c2ccccc12 returned USP2a inh 3.1%.
For COc1ccc(-c2noc(CCC(=O)NCc3cc(Br)ccc3OC)n2)cc1 the results were S2 tox inactive, ATXN2 expr inh -4.5%, IL1B secr inh -89.6* and USP1 inh -8.2%.
COc1ccccc1C(C(=O)c1ccccc1)c1ccc2ccccc2c1 (stereo not given) was read as IL1B secr inh -71.3*.
For CCc1ccc(C2C(C(=O)Nc3ccccc3C)=C(C)Nc3nc(SCc4cccc(OC)c4)nn32)cc1 (stereo not given) the results were S2 tox inactive, ATXN2 expr inh 9.9% and USP1 inh -14.9%.
O=[N+]([O-])c1cncc([N+](=O)[O-])c1Nc1cccc(O)c1 was read as ATXN2 expr inh 20µM*, IL1B secr inh -18.4, USP2a inh -4.6% and USP1 inh -7.8%.
`Cc1ccc(CS(=O)(=O)Cc2ccc(C(=O)NCCc3ccc(Cl)cc3)o2)cc1` gave USP1 inh -10.3%.
`O=Cc1ccc(OCc2cn(CC(=O)c3ccc(O)cc3)nn2)cc1` gave S2 tox inactive, ATXN2 expr inh -1.7%, IL1B secr inh 13.7 and USP1 inh inconclusive.
Screening Oc1ccc(N=Cc2ccc(OCc3ccccc3)cc2)cc1 returned S2 tox inconclusive, IL1B secr inh 23.9, USP2a inh 1.8% and USP1 inh 2.82µM*.
O=C(CSc1ccc(-c2cccc([N+](=O)[O-])c2)nn1)N1CCCCCC1 was read as S2 tox inactive, ATXN2 expr inh -11.7%, IL1B secr inh -53.8*, USP2a inh 11.2% and USP1 inh 4.1%.
CCc1ccc(NC(=O)C2CCCN(c3nn4cc(-c5ccc(OC)cc5)nc4s3)C2)cc1 (stereo not given) was read as USP1 inh -6.4%.
CC(=O)c1c(OCC(=O)O)ccc2c(C)cc(=O)oc12 was read as S2 tox inactive, ATXN2 expr inh 4.3%, IL1B secr inh 17.0 and USP1 inh 0.5%.
Cc1ccc(Cn2c(C(=O)O)c(CNCc3ccccc3Cl)c3ccc(C)cc32)cc1 was read as S2 tox inconclusive, ATXN2 expr inh 8.4% and USP1 inh -10.7%.
`CCc1ccc(CNCc2ccc(OCC(O)CN(C)Cc3ccccc3)cc2)nc1` (stereo not given) gave S2 tox inactive, ATXN2 expr inh -32.5%, IL1B secr inh -59.7*, USP2a inh 0.2% and USP1 inh -4.1%.
